Only some compounds are listed: those with a hit (about 3.1% of all), similar ones and a draw of the others.
EPAC2 ant val = validation of human EPAC2 antagonists; EPAC2 Rap1B BODIPY-GDP exchange, fluorescence; Potency, µM (series often up to 112 µM), for inactives: top-dose activity, negative = inhibition, actives largely listed as inhibitors; 16,000 compounds, 1.7% hits; AID 1645886;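 also: 100% = activation by cAMP agonist control; nearly all actives have a fitted effect of over 40% in size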
Target sequence (Q8WZA2 whole entry, looked up): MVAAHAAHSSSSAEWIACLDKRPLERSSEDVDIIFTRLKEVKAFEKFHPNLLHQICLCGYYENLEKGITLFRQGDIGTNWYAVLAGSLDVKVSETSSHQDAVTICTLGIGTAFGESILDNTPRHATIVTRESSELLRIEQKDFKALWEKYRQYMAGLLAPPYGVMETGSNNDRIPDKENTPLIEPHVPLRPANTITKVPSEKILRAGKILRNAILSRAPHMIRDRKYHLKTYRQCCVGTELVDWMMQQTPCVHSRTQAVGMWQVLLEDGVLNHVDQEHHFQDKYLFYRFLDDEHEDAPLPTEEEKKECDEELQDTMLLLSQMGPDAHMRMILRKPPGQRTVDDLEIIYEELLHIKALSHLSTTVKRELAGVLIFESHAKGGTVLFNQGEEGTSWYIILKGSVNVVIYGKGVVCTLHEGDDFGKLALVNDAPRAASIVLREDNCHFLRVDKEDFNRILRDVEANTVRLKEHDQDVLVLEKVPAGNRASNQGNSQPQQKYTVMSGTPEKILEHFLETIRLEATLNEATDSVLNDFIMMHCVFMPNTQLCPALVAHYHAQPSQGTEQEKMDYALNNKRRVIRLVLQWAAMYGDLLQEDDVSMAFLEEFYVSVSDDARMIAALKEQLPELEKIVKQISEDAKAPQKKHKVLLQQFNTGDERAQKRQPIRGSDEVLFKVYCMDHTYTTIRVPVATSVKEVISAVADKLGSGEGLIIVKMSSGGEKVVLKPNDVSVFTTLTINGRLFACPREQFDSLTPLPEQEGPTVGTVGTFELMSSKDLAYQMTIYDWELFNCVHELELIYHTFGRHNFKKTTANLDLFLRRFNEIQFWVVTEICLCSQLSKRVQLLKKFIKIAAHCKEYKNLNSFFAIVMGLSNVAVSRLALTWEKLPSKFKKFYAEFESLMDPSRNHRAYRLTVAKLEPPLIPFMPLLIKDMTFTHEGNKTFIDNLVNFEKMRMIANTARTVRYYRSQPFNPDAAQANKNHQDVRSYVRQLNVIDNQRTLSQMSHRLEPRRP
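Normalized against a 6.5 mM cAMP agonist control, compounds were tested on 100 nM EPAC2 exchanging Rap1B-bound BODIPY-GDP (250 nM) for 50 uM GDP. Fluorescence drop (ex 480, em 540 nm) was tracked at room temperature over 30 min at 5-min intervals.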
EPAC1 ag val = human EPAC1 agonism, validation; EPAC1 Rap1b BODIPY-GDP exchange, fluorescence; AID 1645883; 16,000 compounds, 1% hits; Potency, µM, without a hit: max response, positive = active, hits mostly activators; also: nearly all actives have a fitted effect of over 70% in size
Starred values were filed as active, the others as inactive; i = inactive; ? = inconclusive; ! = repeats disagree; [ ] = another dose, or the depositor's remark. Calls follow the shape of the dose curve; as a rule, active = well fitted curve in the direction sought with a large enough effect; inconclusive = small, poorly fitted or top-dose-only effect, or another doubt; inactive = no such curve, though single readings can be large; an effect the other way counts as inactive or inconclusive. Unless noted, % is scaled to controls: 0 for no effect and ±100 for the full control effect; potency is read from the fitted curve at half-maximal effect.

SMILES	EPAC2 ant val	EPAC1 ag val
CC(c1ccc(N(C)C)cc1)c1ccnc2ccccc12 (stereo unspecified)	-13.3%	112µM*
CC[N+](CC)(CC)c1ccc(/C=C/c2ccnc3ccccc23)cc1	?	-57.8%
COC(=O)[C@@H]1CCCN1C(=O)c1cnn(-c2ncc3c(n2)-c2ccccc2CCC3)c1C1CC1	-12.3%	-3.0%
Oc1ccc(Cl)cc1Cc1cc(Cl)ccc1O	89.1µM*!	?
CC1(C)[C@@H](OC(=O)CCC(=O)O)CC[C@]2(C)[C@H]3C(=O)C=C4[C@@H]5C[C@@](C)(C(=O)O)CC[C@]5(C)CC[C@@]4(C)[C@]3(C)CC[C@@H]12	3.98µM*	-6.9%
COc1cc2c(cc1OC)-c1cc(=Nc3c(C)cc(C)cc3C)n(C)c(=O)n1CC2	14.1µM*!	?
CS(=O)(=O)c1ccc(-c2ccc3c(c2)CC(CNC(=O)C2(N4CCOCC4)CCCCC2)O3)cc1 (stereo unspecified)	3.5%	-6.8%
CC(C)(C)C(=O)OCC(=O)[C@H]1CC[C@H]2[C@@H]3CCC4=CC(=O)CC[C@]4(C)[C@H]3CC[C@]12C	-17.0%	-23.9%
CC[C@H]1OC(=O)[C@H](C)[C@@H](O[C@H]2C[C@@](C)(OC)[C@@H](O)[C@H](C)O2)[C@H](C)[C@@H](O[C@@H]2O[C@H](C)C[C@H](N(C)C)[C@H]2O)[C@](C)(O)C[C@@H](C)[C@@H]2N[C@@H](COCCOC)O[C@@H]([C@H]2C)[C@]1(C)O	15.0%	-30.5%
NCCc1ccc(O)c(O)c1	-9.8%	?
Cc1ncc2c(c1CNC(=O)c1ccc3c(c1)OCO3)CCN(C(=O)c1cn3ccccc3n1)C2	-1.7%	3.6%
Cc1cccc(CNc2nc(-c3cccc(NS(C)(=O)=O)c3)nc3ccccc23)c1	-29.4%	?
COc1ccc(OC)c2c(/C=C/c3c[nH]c4ccccc34)ccnc12	-9.1%	-26.6%
COCCn1c(=O)c(C)nc2cnc(Nc3cccc(OC)c3)nc21	-9.1%	-5.9%
CCCCN(CCC#N)c1ccc(/C=C/c2ccnc3ccccc23)cc1	18.4%	100µM*
COC(=O)c1ccc(C(=O)N2CCc3c(C(=O)NC(C)c4ccco4)c(OC)cc(=O)n3CC2)cc1 (stereo unspecified)	17.3%	-5.1%
CN(C)c1ccc(/C=C/c2ccnc3c2ccc2ccccc23)cc1	33.4%	?
CC(=C\c1ccccc1)/C=C1/SC(=S)N(CC(=O)O)C1=O	?	-30.6%
Cc1ccc2c(/C=C/c3c[nH]c4ccccc34)ccnc2c1C	-12.6%	100µM*
CCC(=O)OC1CCC2C3CCc4cc(O)ccc4C3CC[C@]12C (stereo partly specified)	39.8µM*	5.2%
Cc1cccc(C(=O)NCc2nc(-c3cccc(NC(=O)c4ccoc4C)c3)oc2C)n1	-13.8%	19.1%
COc1ccc(-n2c(=O)c(-c3cccs3)nc3cnc(Nc4ccccc4)nc32)cc1	12.1%	?
CN(Cc1cnc2ccccn12)C(=O)c1cc(NC(=O)c2ccccc2)cc2ncn(C3CCCC3)c12	-33.3%	23.6%
CCc1ccc2c(c1)N(CC(C)CN(C)C)c1ccccc1S2 (stereo unspecified)	-19.0%	-29.8%
CCCCCCCCCCCCCCCC[N+](C)(C)Cc1ccccc1	79.4µM*	-43.0%
SMILES	EPAC2 ant val	EPAC1 ag val
COC(=O)c1cccc(C(=O)N2CCc3c(C(=O)OC)c(OCc4ccccn4)cc(=O)n3CC2)c1	3.3%	-3.6%
CC(=O)OCC(=O)[C@@]1(O)[C@H](C)C[C@H]2[C@@H]3C[C@H](F)C4=CC(=O)C=C[C@]4(C)[C@H]3[C@@H](O)C[C@@]21C	5.8%	-20.8%
O=C(Nc1ccc(C(=O)Nc2ccc(C(=O)Nc3ccc(S(=O)(=O)O)c4cc(S(=O)(=O)O)cc(S(=O)(=O)O)c34)cc2)cc1)Nc1ccc(C(=O)Nc2ccc(C(=O)Nc3ccc(S(=O)(=O)O)c4cc(S(=O)(=O)O)cc(S(=O)(=O)O)c34)cc2)cc1	22.4µM*	-8.6%
CCOc1ccc2nc3cc(N)ccc3c(N)c2c1	?	28.5%
CSc1nnc(CNC(=O)c2c(-c3ccccc3)noc2C)n1-c1ccc(F)cc1	2.5%	-7.5%
C[C@@H]1CCN(C(=O)[C@H](CCCN=C(N)N)NS(=O)(=O)c2cccc3c2NC[C@H](C)C3)[C@@H](C(=O)O)C1	-19.8%	-11.3%
CN(C)c1ncc2nc(-c3cccs3)c(=O)n(C3CC3)c2n1	62.6%	100µM*
O=C1O[C@@H]2[C@@H](O)[C@H](O)O[C@@H]2[C@H]1O	-15.2%	5.2%
COc1cc(=O)n2c(c1C(=O)N(C)Cc1nonc1C)CCN(Cc1c(F)cccc1F)CC2	-19.3%	-13.3%
CC(=O)OC1CC[C@]2(C)C(CC[C@@]3(C)C2C(=O)C=C2C4C(C)C(C)CC[C@@]4(C(=O)O)CCC23C)C1(C)C (stereo partly specified)	-19.7%	-188.7%
CCOC(=O)N1CCN(C(=O)c2ccc(-c3ccccc3OC)nc2N2CCC(N3CCCC(CO)C3)CC2)CC1 (stereo unspecified)	4.3%	-3.5%
Cc1ccccc1C(=O)N1CC/C(=N\OS(=O)(=O)O)c2ccc(Cl)cc21	9.1%	5.6%
CC(=O)N1CCN(c2ccc(OCC3CO[C@@](Cn4ccnc4)(c4ccc(Cl)cc4Cl)O3)cc2)CC1 (stereo partly specified)	35.5µM*	?
Nc1ncnc2c1nc(Br)n2C1OC2COP(=O)(O)O[C@@H]2C1O (stereo partly specified)	1.26µM*	0.447µM*
COCCn1c(=O)c(-c2cccc(C#N)c2)nc2cnc(Oc3ccccc3)nc21	-20.1%	?
CCN(CC)CCOC(=O)c1ccc(N)cc1Cl	-4.3%	10.0%
OCCN1CCN(CCCN2c3ccccc3Sc3ccc(C(F)(F)F)cc32)CC1	50.1µM*!	17.3%
CN(C)c1ncc2nc(CCc3ccccc3)c(=O)n(Cc3cccs3)c2n1	10.7%	112µM*
CCc1oc2ccccc2c1C(=O)c1cc(I)c(O)c(I)c1	63.1µM*	-35.8%
CN1CCN(c2ncc3nc(-c4cccs4)c(=O)n(Cc4ccc(F)cc4)c3n2)CC1	2.0%	13.3%
Cc1noc(C)c1-c1nccc(N(C)Cc2ccco2)n1	-17.9%	-2.2%
COc1ccc(-c2oc3ccccc3c(=O)c2O)cc1OC	-10.1%	5.9%
COc1ccccc1CNc1nc(-c2cccc(NS(C)(=O)=O)c2)nc2ccccc12	-22.3%	100µM*
CC(O)(COc1ccccc1)c1ccc2c(c1)CN(Cc1cccn1-c1ccccn1)CCO2 (stereo unspecified)	-15.9%	-5.5%
CNC(C)[C@@H]1CC[C@@H](N)[C@@H](O[C@H]2[C@H](O)[C@@H](O[C@H]3OC[C@](C)(O)[C@H](NC)[C@H]3O)[C@H](N)C[C@@H]2N)O1 (stereo partly specified)	-0.3%[56.6 µM]	-3.6%
SMILES	EPAC2 ant val	EPAC1 ag val
C=C1C[C@@]23C[C@@]1(O)CCC2[C@@]12C=CC(O)[C@](C)(C(=O)O1)C2C3C(=O)O (stereo partly specified)	-2.7%	?
COc1ccc(C[C@@H](C)NC[C@H](O)c2ccc(O)c(NC=O)c2)cc1	-0.7%	1.0%
c1ccc(-c2ccc(C(c3ccccc3)n3ccnc3)cc2)cc1 (stereo unspecified)	50.1µM*	?
CCOC(=O)/C=C1\CN(Cc2ccc(OC)cc2)S(=O)(=O)c2ccc(C(F)(F)F)cc21	?	-50.3%
CC[C@@H](C)[C@H](N)C(=O)O	7.0%	-24.1%
c1ccc(Nc2nc(-c3ccc4c(c3)OCO4)nc3ccccc23)cc1	-26.2%	100µM*
Oc1ccc(/C=C/c2cc(O)cc(O)c2)cc1	50.1µM*!	?
CCCCCCC[n+]1ccc(/C=C/c2c(C)[nH]c3ccccc23)cc1	i	100µM*
O=C(C1CC12CCN(Cc1cccc3cccnc13)CC2)N1CCN(Cc2cccs2)CC1 (stereo unspecified)	-21.6%	6.4%
COCCn1c(=O)c(-c2cccc(C#N)c2)nc2cnc(Nc3ccccc3)nc21	9.9%	112µM*
CN1CCN(CCCN2c3ccccc3Sc3ccccc32)CC1	3.4%	8.8%
CCC(=O)Oc1ccc2c(c1)CC[C@@H]1[C@@H]2CC[C@]2(C)[C@@H](OC(=O)CC)CC[C@@H]12	26.9%	-19.0%
CO[C@H]1[C@H](NC(=O)c2ccsc2)c2ccccc2C12CCN(Cc1cccc3ncccc13)CC2	9.9%	-2.3%
CCCCCCCCCCC/C=C\C(C)(C)/C=C\CCCC(=O)O	35.5µM*!	-58.0%
CCC(C)[C@H]1COCCS(=O)(=O)N1Cc1ccc(Cl)cc1Cl (stereo partly specified)	28.2µM*	-29.6%
O=S(=O)(O)Oc1ccc(C(c2ccc(OS(=O)(=O)O)cc2)c2ccccn2)cc1	-11.2%	22.4%

Screens from PubChem.
